Several values for one entry are separate records, joined by “and”; a condition that tells them apart may be missing. Identical values can stand only once. Inconclusive results are not listed. A number with no mark means an inactive call. Activity calls are given as the source filed them. The call rests on the fitted dose curve; in most records, active means well fitted cell-killing curve with a large enough effect in the repeat runs; inconclusive means weak or mixed curves, or effect the other way; inactive means no such curve, though single readings can be large or run the other way.
On the % scale 0 is the no-effect control and ±100 the full control effect; potency means the concentration at half of the fitted maximal effect.

A short description of this assay: qHTS assay for identifying genotoxic compounds that show differential cytotoxicity against isogenic chicken DT40 cell lines with known DNA damage response pathways - Rev3 mutant cell line (AID 743014). Further: nearly all actives have a fitted effect of over 55% in size. Conditions: chicken DT40 Rev3-/- viability, CellTiter-Glo, 40 h; series mostly up to 68.4 µM; activity, negative = cytotoxicity: at the top concentration. Background: In qHTS, concentration-response curves come from the screen itself.
For the compound `Cc1c([N+](=O)[O-])c(C)c([N+](=O)[O-])c(C(C)(C)C)c1[N+](=O)[O-]`, the Potency is 68.6 µM (active).
On to `Brc1ccc(Oc2ccc(Br)cc2Br)c(Br)c1`, for which the “activity, negative = cytotoxicity” value was -0.64%.
With `CCOP(=O)(Sc1ccccc1)Sc1ccccc1`, the “activity, negative = cytotoxicity” value is -4.41%.
With `c1ccc2c(c1)cc1ccc3cccc4ccc2c1c34`, the “activity, negative = cytotoxicity” value was 0.851% [at 95 µM].
`CC(=O)[O-].CC(=O)[O-].CC(=O)[O-].[Cr+3]`: the Potency is 60.9 µM (active).
With `Cc1cc2c3c(c1)C(c1ccccc1)=N[C@@H](NC(=O)c1ccncc1)C(=O)N3CC2`, the Potency is 61.1 µM (active).
For `CC(C)N(C(=O)CCl)c1ccccc1`, the Potency was 2.17 µM (active) and 3.86 µM (active).
Still for that read-out and setting: the same measure for `CCNc1nc(NC(C)C(C)C)nc(SC)n1` (centres undefined): 34.4 µM (active).
For `CCCN`, the “activity, negative = cytotoxicity” value was 8.13% [at 95 µM].
As to `CC(=O)[O-].CC(=O)[O-].CC(=O)[O-].[Sb+3]`, the activity, negative = cytotoxicity was 0.291% [at 8.53 µM].
For `Nc1cc(Cl)ccc1Cl`, the “activity, negative = cytotoxicity” value was -0.493%.
For `CN1CCc2cc3c(cc2C1O)OCO3` (centres undefined), the “activity, negative = cytotoxicity” value was -11.4% [at 95 µM].
In the case of `COP(=O)(OC)O/C(=C\Cl)c1cc(Cl)c(Cl)cc1Cl`, the Potency was 30.6 µM (active).
As for `CCCC[N+]1(C)CCCC1` (tested in a mixture with another compound), the “activity, negative = cytotoxicity” value was -0.571% [at 95 µM].
`CCCCN(CCCC)C(=S)[S-].CCCCN(CCCC)C(=S)[S-].[Ni+2]`: the “activity, negative = cytotoxicity” value is 2.11%.
On the same count and under the same terms, in the case of `O=C(Nc1ccc(F)cc1F)c1cccnc1Oc1cccc(C(F)(F)F)c1` it was -4.66% [at 95 µM].
For the compound `CCOC(=O)Cc1ccccc1`, the “activity, negative = cytotoxicity” value is -1.87%.
The same measure, in the same setting: the same measure for `Brc1cccc(-c2ccccc2)c1`: -15% [at 95 µM].
Same read-out and setting: in the case of `ClC(Cl)C(Cl)(Cl)Cl` it was 1.83%.

For the origin of these results see PubChem BioAssay (Tox21).
